Each molecule was assayed on PAK2. Conditions: concentration: 1 μM, replicates: in singlicate; n = 1.
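Further: KINOMEscan kinase panel screen.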

| Compound | %Inh [%] |
| --- | --- |
| Cc1ccc(C(=O)Nc2ccc(Nc3ccnc4cc(-c5ccccn5)ccc34)cc2O)cc1.Cl [GW440146] | 15 |
| Cl.c1ccc(-c2n[nH]cc2-c2ccnc(-c3ccc(CN4CCOCC4)cc3)c2)nc1 [GW776245] | 14 |
| Cn1cncc1-c1ccc2ncnc(Nc3ccc(OCc4ccccc4)cc3)c2c1 [GW320571] | 0 |
| Clc1cc(Cl)cc(Nc2ccnc(Nc3cc(Cl)cc(Cl)c3)n2)c1 [GSK175726] | 0 |
| Cc1cccc(-c2nc(-c3ccc(S(C)(=O)=O)cc3)sc2-c2ccnc(NCCc3ccccc3)c2)c1 | 20 |
| Cc1cccc(-c2nc(Nc3ccncc3)c3ccccc3n2)n1 [GW855857] | 0 |
| COc1ccc(Nc2nccc(-c3cccc(NC(=O)c4cc5cc(F)ccc5[nH]4)c3)n2)cc1 [GSK1229782] | 35 |
| COc1cc2ncn(-c3cc(OCC4CCCO4)c(C(N)=O)s3)c2cc1OC (stereo not drawn) [GSK204607] | 0 |
| COc1ccc(CNC(=O)NC2CCN(c3ccnc(Nc4cc(OC)c(OC)c(OC)c4)n3)C2)cc1 (stereo not drawn) [GSK1379748] | 0 |
| CC(C)(C)c1ccc(C(=O)Nc2cn3cc(Cl)ccc3n2)cc1 | 14 |
| O=C(Nc1n[nH]c2cc(-c3cccc(F)c3F)ccc12)C1CC1 [SB-733894] | 41 |
| CCn1c(-c2ccccn2)nc2cnccc21 [SB-736398] | 24 |
| Cn1ccc2ncnc(Oc3cccc(C(=O)Nc4ccccc4)c3)c21 | 0 |
| Fc1cc(Cl)ccc1Nc1ccnc2cc(-c3ccc(CN4CCCCC4)o3)ccc12 [GW560116] | 5 |
| O=S(=O)(c1ccc(-c2ccnc3[nH]ccc23)cc1)N1CCCC1 [GSK846226] | 0 |
| CC(C)(C)c1ccc(C(=O)Nc2cn3cc(-c4cccnc4)ccc3n2)cc1 | 36 |
| O=C(Nc1n[nH]c2nc(-c3nccs3)c(Br)cc12)C1CCCC1 [SB-742609] | 21 |
| COc1ccc(Nc2nccc(NCCNC(=O)Nc3ccccc3F)n2)cc1 [GSK1379901] | 0 |

| Compound | %Inh [%] |
| --- | --- |
| O=C1NC(=O)C(N2CCc3ccccc32)=C1c1ccccc1Cl [SB-373598] | 10 |
| O=C(Nc1ccccc1)Nc1cccc(Oc2ccc3nccn3n2)c1 | 0 |
| COc1cc(Nc2nccc(N3CCC(NC(=O)Nc4cc(C)ccc4C)C3)n2)cc(OC)c1OC (stereo not drawn) [GSK1379762] | 4 |
| COc1ccccc1CNC(=O)c1cc(C(=O)c2ccccc2C)c[nH]1 [GSK364507] | 1 |
| COc1cc2ncnc(Nc3ccc4nc(-c5ccccc5)[nH]c4c3)c2cc1OC.Cl [GW282450] | 9 |
| Cc1cccc(-c2nc(Nc3ccc4[nH]ncc4c3)c3ccccc3n2)n1 [GW857175] | 2 |
| O=c1cc(N2CCOCC2)nc2n(Cc3cccc(Cl)c3Cl)ccn12 [GSK2286295] | 11 |
| CN(C)CCN(C)C(=O)c1cc(-c2ccncc2)c(-c2ccc(Cl)c(O)c2)o1.Cl.Cl [SB-710397] | 0 |
| COc1ccc2nc(-c3cccc(C)n3)nc(Nc3ccncc3)c2c1 [GSK204919] | 14 |
| Cl.Oc1ccc(-c2nc(-c3ccccc3)[nH]c2-c2ccncc2)cc1 [SB-428218] | 55 |
| Cn1ccc2ncnc(Oc3ccc(NC(=O)Nc4ccccc4)cc3)c21 | 17 |
| COC(=O)c1c(-c2ccccc2)c2cc(C(=O)O)ccc2c(=O)n1Cc1ccccc1 | 22 |
| CS(=O)(=O)c1ccc(-c2nc3n(c2-c2ccncc2)CCC3)cc1 [SKF-105942] | 26 |
| NC(=O)c1nnc2ccccc2c1N | 7 |
| Cc1cc(NCC(c2ccccc2)c2ccccc2)nc(NCc2ccc(C(F)(F)F)cc2)n1 [GW497681] | 2 |
| O=C(Nc1ccc2c(c1)OCO2)NC1CCN(c2ccnc(Nc3ccc(F)cc3)n2)C1 (stereo not drawn) [GSK1379724] | 37 |
| Cl.NC(=O)c1cccc(Nc2nccc(Nc3ccc(Oc4cccc(Cl)c4)c(Cl)c3)n2)c1 [GW659008] | 9 |
| COC(=O)c1c(-c2ccccc2)c2cc(OC)ccc2c(=O)n1Cc1ccccc1 | 27 |

The molecules below were run on PAK3. Conditions: concentration: 1 μM, replicates: in singlicate; n = 1.

| Compound | %Inh [%] |
| --- | --- |
| Cc1ccc(C(=O)Nc2ccc(Nc3ccnc4cc(-c5ccccn5)ccc34)cc2O)cc1.Cl [GW440146] | 14 |
| Cl.c1ccc(-c2n[nH]cc2-c2ccnc(-c3ccc(CN4CCOCC4)cc3)c2)nc1 [GW776245] | 10 |
| Cn1cncc1-c1ccc2ncnc(Nc3ccc(OCc4ccccc4)cc3)c2c1 [GW320571] | 2 |
| Clc1cc(Cl)cc(Nc2ccnc(Nc3cc(Cl)cc(Cl)c3)n2)c1 [GSK175726] | 0 |
| Cc1cccc(-c2nc(-c3ccc(S(C)(=O)=O)cc3)sc2-c2ccnc(NCCc3ccccc3)c2)c1 | 0 |
| Cc1cccc(-c2nc(Nc3ccncc3)c3ccccc3n2)n1 [GW855857] | 0 |
| COc1ccc(Nc2nccc(-c3cccc(NC(=O)c4cc5cc(F)ccc5[nH]4)c3)n2)cc1 [GSK1229782] | 13 |
| COc1cc2ncn(-c3cc(OCC4CCCO4)c(C(N)=O)s3)c2cc1OC (stereo not drawn) [GSK204607] | 9 |
| COc1ccc(CNC(=O)NC2CCN(c3ccnc(Nc4cc(OC)c(OC)c(OC)c4)n3)C2)cc1 (stereo not drawn) [GSK1379748] | 0 |
| CC(C)(C)c1ccc(C(=O)Nc2cn3cc(Cl)ccc3n2)cc1 | 0 |
| O=C(Nc1n[nH]c2cc(-c3cccc(F)c3F)ccc12)C1CC1 [SB-733894] | 2 |
| CCn1c(-c2ccccn2)nc2cnccc21 [SB-736398] | 31 |
| Cn1ccc2ncnc(Oc3cccc(C(=O)Nc4ccccc4)c3)c21 | 9 |
| Fc1cc(Cl)ccc1Nc1ccnc2cc(-c3ccc(CN4CCCCC4)o3)ccc12 [GW560116] | 0 |
| O=S(=O)(c1ccc(-c2ccnc3[nH]ccc23)cc1)N1CCCC1 [GSK846226] | 12 |
| CC(C)(C)c1ccc(C(=O)Nc2cn3cc(-c4cccnc4)ccc3n2)cc1 | 51 |
| O=C(Nc1n[nH]c2nc(-c3nccs3)c(Br)cc12)C1CCCC1 [SB-742609] | 17 |
| COc1ccc(Nc2nccc(NCCNC(=O)Nc3ccccc3F)n2)cc1 [GSK1379901] | 0 |

| Compound | %Inh [%] |
| --- | --- |
| O=C1NC(=O)C(N2CCc3ccccc32)=C1c1ccccc1Cl [SB-373598] | 100 |
| O=C(Nc1ccccc1)Nc1cccc(Oc2ccc3nccn3n2)c1 | 0 |
| COc1cc(Nc2nccc(N3CCC(NC(=O)Nc4cc(C)ccc4C)C3)n2)cc(OC)c1OC (stereo not drawn) [GSK1379762] | 29 |
| COc1ccccc1CNC(=O)c1cc(C(=O)c2ccccc2C)c[nH]1 [GSK364507] | 0 |
| COc1cc2ncnc(Nc3ccc4nc(-c5ccccc5)[nH]c4c3)c2cc1OC.Cl [GW282450] | 0 |
| Cc1cccc(-c2nc(Nc3ccc4[nH]ncc4c3)c3ccccc3n2)n1 [GW857175] | 0 |
| O=c1cc(N2CCOCC2)nc2n(Cc3cccc(Cl)c3Cl)ccn12 [GSK2286295] | 0 |
| CN(C)CCN(C)C(=O)c1cc(-c2ccncc2)c(-c2ccc(Cl)c(O)c2)o1.Cl.Cl [SB-710397] | 16 |
| COc1ccc2nc(-c3cccc(C)n3)nc(Nc3ccncc3)c2c1 [GSK204919] | 7 |
| Cl.Oc1ccc(-c2nc(-c3ccccc3)[nH]c2-c2ccncc2)cc1 [SB-428218] | 20 |
| Cn1ccc2ncnc(Oc3ccc(NC(=O)Nc4ccccc4)cc3)c21 | 40 |
| COC(=O)c1c(-c2ccccc2)c2cc(C(=O)O)ccc2c(=O)n1Cc1ccccc1 | 0 |
| CS(=O)(=O)c1ccc(-c2nc3n(c2-c2ccncc2)CCC3)cc1 [SKF-105942] | 0 |
| NC(=O)c1nnc2ccccc2c1N | 5 |
| Cc1cc(NCC(c2ccccc2)c2ccccc2)nc(NCc2ccc(C(F)(F)F)cc2)n1 [GW497681] | 0 |
| O=C(Nc1ccc2c(c1)OCO2)NC1CCN(c2ccnc(Nc3ccc(F)cc3)n2)C1 (stereo not drawn) [GSK1379724] | 0 |
| Cl.NC(=O)c1cccc(Nc2nccc(Nc3ccc(Oc4cccc(Cl)c4)c(Cl)c3)n2)c1 [GW659008] | 33 |
| COC(=O)c1c(-c2ccccc2)c2cc(OC)ccc2c(=O)n1Cc1ccccc1 | 44 |

Reference: publication PMC5540273 (PLoS ONE, 2017)
